High-throughput results deposited in PubChem by National Center for Advancing Translational Sciences (NCATS).
A selection: hits, their analogues and other compounds. The true share with any hit is near 3.4%.
PKM2 activator = increases activity of human pyruvate kinase M2; AID 1631; Potency, µM (highest dose often 57.5 µM), without a hit: at the highest dose activation, actives largely listed as activators; purified PKM2, Kinase-Glo ATP luminescence, activation; response scale: 0% is enzyme alone, no compound; hit rate 0.34% among 260,000; P14618; note: % is set by controls: 0 for no effect and ±100 for the full control effect; nearly all actives have a fitted effect of over 55% in size
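hPK-M2, >95% pure; 0.1 mM ADP / 0.5 mM PEP final; imidazole pH7.2 buffer w/ 7 mM MgCl2, 50 mM KCl; 1 h RT; Kinase-Glo lum. Intermediate enzyme activity for dual inhibitor/activator qHTS.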
GLS inh = blocks human kidney-isoform glutaminase activity | O94925 | GLS enzymatic activity, qHTS titration | hit rate 0.21% among 410,000 | Potency, µM (doses to about 45.5 µM), without a hit: top-dose activity change, negative = inhibition, hits mostly inhibitors; note: % is set by controls: 0 for no effect and ±100 for the full control effect
Target sequence (O94925 whole entry, looked up, canonical isoform): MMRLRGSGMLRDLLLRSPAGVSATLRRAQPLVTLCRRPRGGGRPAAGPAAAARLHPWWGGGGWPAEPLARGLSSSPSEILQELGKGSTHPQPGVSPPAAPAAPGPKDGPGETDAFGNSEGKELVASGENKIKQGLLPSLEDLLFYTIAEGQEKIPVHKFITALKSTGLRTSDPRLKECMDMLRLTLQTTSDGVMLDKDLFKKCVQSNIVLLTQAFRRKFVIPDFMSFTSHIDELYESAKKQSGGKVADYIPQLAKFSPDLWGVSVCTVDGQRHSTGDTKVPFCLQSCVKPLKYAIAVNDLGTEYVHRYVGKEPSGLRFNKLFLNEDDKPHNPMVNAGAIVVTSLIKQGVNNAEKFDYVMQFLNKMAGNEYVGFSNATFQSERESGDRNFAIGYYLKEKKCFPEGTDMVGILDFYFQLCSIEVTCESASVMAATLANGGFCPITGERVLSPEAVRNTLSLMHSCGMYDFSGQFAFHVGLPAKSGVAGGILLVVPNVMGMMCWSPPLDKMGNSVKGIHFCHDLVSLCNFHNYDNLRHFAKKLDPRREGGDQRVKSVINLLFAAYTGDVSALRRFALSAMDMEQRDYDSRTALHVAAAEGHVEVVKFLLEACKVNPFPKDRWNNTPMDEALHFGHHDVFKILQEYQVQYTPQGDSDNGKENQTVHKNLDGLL
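Human kidney-isoform GLS in 45 mM KH2PO4 pH 8.2, 0.02% Tween-20, with compound, started with 1mM L-Glutamine (added stock). Glutamate oxidase/HRP/Amplex red coupled fluorescence read at start and after 30 min at RT.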
Mito fusion yeast = blocks mitochondrial division or promotes mitochondrial fusion; S. cerevisiae fusion-defective mutant growth rescue, CellTiterGlo 48 h; Potency, µM (doses to about 46.1 µM), inactives show at the highest dose growth rescue (activation), usual class: activators; hit rate 0.23% among 320,000; AID 485298; note: % of control where 0% means no effect; nearly all actives have a fitted effect of over 45% in size
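S. cerevisiae fusion-defective temperature-sensitive mutants (e.g. fzo1-1, mgm1-5) grown 48 h at 37C in YPEG (ethanol/glycerol non-fermentable) medium with 23 nl compound per well; growth rescue read as CellTiterGlo luminescence.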
PLK1 PBD inh = PLK1 (human) polo-box domain binding inhibition | Plk1 PBD binding of FITC phosphopeptide, fluorescence polarization | Potency, µM, without a hit: max response, negative = inhibition, hits mostly inhibitors | hit rate 2.8% among 360,000 | AID 720504; note: series mostly up to about 57 µM; % is set by controls: 0 for no effect and ±100 for the full control effect; nearly all actives have a fitted effect of over 65% in size
VDR inhibitor = blocks the human vitamin D receptor. AID 504847. hit rate 0.93% among 400,000. VDR-SRC2-3 peptide fluorescence polarization, 2 h. P11473. Potency, µM, inactives show max response, negative = inhibition, actives largely listed as inhibitors; note: % is set by controls: 0 for no effect and ±100 for the full control effect
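Two reagent solutions held at 4 deg C in the dark were dispensed, compounds pinned at 23 nl, and the mixture incubated 2 h at room temperature. Read-out: fluorescence polarization of VDR–SRC2-3 peptide binding.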
KAT2A inh = inhibitors of human GCN5L2 histone acetyltransferase | Potency, µM (doses to about 58.9 µM), for inactives: at the top dose activity change, negative = inhibition, usual class: inhibitors | GCN5L2 HAT assay, ThioGlo1 CoA-SH fluorescence | hit rate 0.21% among 390,000; note: % is set by controls: 0 for no effect and ±100 for the full control effect
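qHTS, 1536-well. 20nM enzyme, pH 7.5 HEPES/EDTA/Tween-20 buffer; 15 min compound preinc., RT. Start: 75uM H3(1-25), 70uM AcCoA, 50uM ThioGlo1. Read Ex340/Em540 at t=0 (autofluorescence flag) and t=20 min.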
Numbers without * were called inactive; ? = inconclusive; . = not tested or not shown; ! = repeats disagree; [ ] = dose if it differs, or a comment. Calls come from the whole dose curve; as a rule, active = well fitted curve in the direction sought with a large enough effect; inconclusive = small, poorly fitted or top-dose-only effect, or another doubt; inactive = no such curve, though single readings can be large; an effect the other way counts as inactive or inconclusive. Potency is the fitted concentration of half-maximal effect.

SMILES	PKM2 activator	GLS inh	Mito fusion yeast	PLK1 PBD inh	VDR inhibitor	KAT2A inh
NC(N)=NC(N)=Nc1ccc2ccccc2c1	0%	0%	32µM*	-14%	-22%	4%
COc1ccc(CS(=O)(=O)CC2(O)CCN(C(=O)c3cccc(C(F)(F)F)c3)CC2)cc1	4%	-4%	-2%	-12%	0%	-7%
CSc1ncccc1C(=O)Nc1nc2ccc(Oc3ccccc3)cc2s1	-6%	0%	13µM*	-4%	-3%	0%
O=C(NCC(c1ccc2c(c1)OCO2)N1CCN(c2ccccc2)CC1)c1ccc(F)c(F)c1 (stereo not drawn)	.	8%	.	.	12%	-5%
COCCCn1c(SCC(=O)Nc2ccccc2OC)nc2c(sc3ccccc32)c1=O	.	-12%	.	.	11%	1%
CCCn1c(SC(C)C(=O)NC2CCCC2)n[nH]c1=O (stereo not drawn)	.	8%	-7%	-7%	-6%	-6%
Cc1cccc(NC2=NC(C)(C)N=C(N)N2)c1C	-3%	5%	-1%	4%	25µM*	4%
Cc1cc(C)c(Nc2cc(S(=O)(=O)O)c(N)c3c2C(=O)c2ccccc2C3=O)c(C)c1	-28%	16%	-12%	24µM*	?	?
CCCc1ccc(C2=Nn3c(nnc3C(C)C)SC2)cc1	-3%	?	10%	11µM*	79µM*	-8%
COc1ccc(CCNC(=O)/C=C/c2ccco2)cc1OC	-1%	20%	-2%	-24%	-18%	-4%
COc1ccc2oc(C(=O)OCC(=O)NC(C)c3ccccc3)c(C)c2c1 (stereo not drawn)	.	-4%	?	2%	17%	-7%
COc1cc(OC)c(NC(c2nnc(-c3ccccc3)o2)c2ccc(F)cc2Cl)cc1Cl (stereo not drawn)	.	6%	.	.	6%	-2%
CCCCCCn1c(SCCN2CCOCC2)nc2c1c(=O)[nH]c(=O)n2C	9%	-4%	1%	-17%	-15%	-6%
CCOc1ccc(NC(=O)CN(C)C(=O)/C=C/c2ccco2)cc1OCC	.	0%	-2%	-1%	110%	-1%
CC(=O)N(c1ccc2oc(=O)sc2c1)S(=O)(=O)c1ccccc1	?	4%	-6%	30µM*	-27%	-12%
O=c1[nH][nH]c2c(N=Cc3ccccc3O)ccc(F)c12	23%	11µM*	-4%	11µM*	?	?
O=C1C(=C(I)I)c2ccccc2-c2ccccc21	.	6%	.	4.7µM*	35µM*	.
Cc1cccc(C)c1NC(=O)c1nc(S(=O)(=O)Cc2ccccc2)ncc1Cl	.	1%	-69%	?	?	-2%
O=C(CCN1C(=O)/C(=C/c2cccs2)SC1=S)Nc1ccc(C(=O)O)c(O)c1	.	10%	-6%	27µM*	9%	?
Cc1cc2nc(C)c(=O)n(C)c2cc1C	7%	?	5%	13µM*	?	-2%
Cc1c(C(=O)NCc2ccc(C#N)cc2)sc(=O)n1Cc1ccccn1	.	-6%	.	-5%	.	.
COc1cc(CNCc2ccco2)ccc1OCc1ccccc1	-4%	6%	0%	-16%	0%	-2%
C/C(=N\NC(=O)c1cccnc1)c1ccc(OC2OCCOC2Oc2ccc(/C(C)=N/NC(=O)c3cccnc3)cc2)cc1 (stereo not drawn)	-2%	?	1%	30µM*	40µM*	-5%
COCCNC(=O)/C(C#N)=C/c1cccs1	-10%	3%	5%	25%	4%	0%
S=c1[nH]nc(CCCc2n[nH]c(=S)o2)o1	-9%	0%	3%	21µM*	-9%	0%
SMILES	PKM2 activator	GLS inh	Mito fusion yeast	PLK1 PBD inh	VDR inhibitor	KAT2A inh
O=C(Nc1ccccc1)Nc1ccc(O)c2ccccc12	.	31%	.	?	50µM*	.
Cc1ccc(SCC(=O)Nc2nnc(C(C)(C)C)s2)cc1	1%	9%	-5%	21µM*	4%	8%
O=C1c2ccccc2S(=O)N1c1cccc(F)c1 (stereo not drawn)	.	3%	.	24µM*	.	.
O=[N+]([O-])c1ccc(C(=S)N2CCCC2)cc1	-1%	1%	-4%	21µM*	-29%	33%
CSCC[C@H](NC(=O)c1cccs1)c1nnc2ccccn12	.	-4%	6%	5%	-2%	-7%
FC(F)(F)c1ccccc1Cc1c(-c2ccco2)nc2ccc(Br)cn12	.	?	.	27µM*	.	.
COc1ccccc1NC(=O)CCS(=O)(=O)c1ccc2c(c1)NC(=O)C(C)S2 (stereo not drawn)	-2%	0%	5%	7%	-6%	-5%
CC1(C)Cc2c(sc(NC(=O)Cc3ccccc3)c2C#N)CO1	-2%	-5%	-4%	?	8%	-3%
CCOC(=O)c1c(Nc2ccccc2OCCOC)n[nH]c1C	3%	14%	10%	-15%	-9%	-8%
O=c1cc(C2CCCCC2)[nH]c(=O)[nH]1	.	4%	.	-1%	-6%	.
COc1ccccc1/C=C/C(=O)Nc1ccc(S(=O)(=O)Nc2cc(C)on2)cc1	-6%	-9%	2%	-7%	-6%	-24%
O=C1NN(C(=O)Nc2ccc(Br)cc2)C(c2ccccc2)C1c1ccccc1 (stereo not drawn)	.	.	.	.	-17%	-18%
CC(=O)NCCN1C(=O)S/C(=C\c2cccs2)C1=O	-6%	-5%	5%	?	19%	-19%
COCc1cc(C)nc(SCc2ccc(F)cc2)c1C#N	0%[11.5 µM]	-2%	-6%	24µM*	-27%	-3%
COC(=O)CCc1nc2ccccc2nc1OC	-1%	10%	-2%	1%	-17%	-4%
COc1cc(NC(=O)c2ccc(COCC(F)(F)F)cc2)cc(OC)c1OC	-4%	4%	-1%	4.7µM*	-17%	24%
Oc1ccc(Cl)c2cccnc12	.	10%	.	4%	?	?
O=C(NNC(=S)NC1CCCCC1)c1sc2ccccc2c1Cl	-17%	23%	?	21µM*	-20%	-8%
NC(=O)c1cc(S(=O)(=O)N2CCN(c3ccc([N+](=O)[O-])cc3)CC2)cs1	.	-2%	1%	-9%	-14%	0%
C/C=C\C=C\C(=O)N1CC2(CC(c3cccc(NC(=O)CC(c4ccccc4)c4ccccc4)c3)=NO2)C[C@H]1C(N)=O (stereo partly drawn)	?	-26%	-15%	34µM*	?	-10%
CC1C(=O)NN=C1c1ccc([N+](=O)[O-])cc1 (stereo not drawn)	.	18%	.	-23%	-20%	.
O=C1c2ccccc2C(=O)c2c(O)ccc(O)c21	.	.	.	.	45µM*	.
CCn1c(SCC(=O)Nc2ccccc2Br)nnc1-c1cnccn1	.	-7%	-3%	21µM*	-23%	1%
Cc1ccc(C(C)C)cc1OCCn1cncn1	3%[11.5 µM]	5%	-3%	8%	-9%	-3%
